Measurements: the OligoGym collection

The sequences below were run against STRADB (assay: pooled miR-30 sensor sort-seq; sequence = guide strand). Settings: shRNA.
Further: reference of the scale not given here.

Row | Sequence | sensor-assay potency score (higher = more potent)
1 | TACTCCTGTGAATACAGCCATT | -1.43
2 | TACTGTGTGAGTTCCACTGGAG | 0.0726
3 | TAGATTAGTAATTCTGATGTTT | 0.0372
4 | TCTGACTTCACATTATACCCAT | 0.302
5 | TTCTTCATTGCAGTTTTCCAGA | -0.72
6 | TAATCGGTCACTATTTACTGTG | -0.781
7 | TTCTGTAACAGCATCTGAGTTC | -0.403
8 | TTCTACTTGGAGCTCATAGTGA | -0.852

Each sequence was assayed against STRBP in the same assay as above. Settings: shRNA.

Row | Sequence | sensor-assay potency score (higher = more potent)
9 | TTGATATTTCTCTTCTGTGAGT | -0.566
10 | TTCTTCTCCAATTCGTCCCTAA | 0.053
11 | TTTCGTTTCATCTTCTTGTTGG | 0.788
12 | TAAAACTTAAACTTTGAACTGC | 0.571
13 | TTGAGTTTGAAGACACTGTTTC | -0.227
14 | TAACAGAACCATTCTCTTGGGT | 0.367
15 | TTTGACTGTATTTAACAGGGTC | 0.301
16 | TTACACATGATTTTAATCCATT | -0.986
17 | TTACTATCCAGAATTTTCCTTA | 0.368
18 | TTTGAGACTCTATACATCCTTC | -0.328

These sequences were tested against STUB1 in the same assay as above. Settings: shRNA.

Row | Sequence | sensor-assay potency score (higher = more potent)
19 | TTGCGGTCGTAGGTGATGCCAC | -0.555
20 | TAGCTCTCCATCTCCAGCTGGC | -0.433
21 | TTGAGCTCCTGCGCGCTCGGGC | -0.67
22 | TTCCAGCGCTTCTTCTTCGCGA | -0.702
23 | TTGCCACACAGGTAGTCGGGGA | -0.252
24 | TTCGCGATTCGAAGAGCGCTGG | -0.358
25 | TAATACACGGCCACCAGCGGGT | -0.893
26 | TGCTCCTCGATGTCCTTGCGGT | -0.704
27 | TTATTACACAGATAGTGGCGGC | 0.272
28 | TTCAGGTAGCACAAGGCCCGGT | -0.567
29 | TTCCTCTTCTCATCCACCTGAG | -0.167
30 | ATAGCTCTCCATCTCCAGCTGG | -0.665

Each sequence was assayed against STX12 in the same assay as above. Settings: shRNA.

Row | Sequence | sensor-assay potency score (higher = more potent)
31 | TTTAATAAGTTCCAAATCCTGC | -0.773
32 | TTTTCTGATAGTAAGCAGCTCG | 0.207
33 | TAGCTTGCTTGAGTCCTGCTTA | -0.146
34 | TTGTCTAAAACTATGCATGGAG | -0.297
35 | TTGTGGAGTGTTGTAACTGTTG | -1.19
36 | TCTGATAGTAAGCAGCTCGCTG | -0.759
37 | TTTTCCTGTAGCTTGCTTGAGT | 0.00107
38 | TTGAGTCCTGCTTAGTTCCTAG | -0.155
39 | TAACTGTTGCAGATTTTCCTGT | 0.412
40 | AAATATCTGATTGACATCCAAA | -1.28
